# Measurements: ChEMBL document CHEMBL1961873, “Compounds: GSK PKIS; Assays: Nanosyn kinase panel” (2012)
# Key:
# [1] = target: Platelet-derived growth factor receptor beta (Homo sapiens) (UniProt P09619); settings: at 1 µM;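 further: each value is a mean percent inhibition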
# [2] = target: Tyrosine-protein kinase FRK (Homo sapiens) (UniProt P42685); settings: at 0.1 µM
# [3] = target: Tyrosine-protein kinase FRK (Homo sapiens) (UniProt P42685); settings: at 1 µM
# [4] = target: Protein-tyrosine kinase 2-beta (Homo sapiens) (UniProt Q14289); settings: at 0.1 µM
# Chain of Protein-tyrosine kinase 2-beta (Homo sapiens) (Q14289 whole entry, looked up): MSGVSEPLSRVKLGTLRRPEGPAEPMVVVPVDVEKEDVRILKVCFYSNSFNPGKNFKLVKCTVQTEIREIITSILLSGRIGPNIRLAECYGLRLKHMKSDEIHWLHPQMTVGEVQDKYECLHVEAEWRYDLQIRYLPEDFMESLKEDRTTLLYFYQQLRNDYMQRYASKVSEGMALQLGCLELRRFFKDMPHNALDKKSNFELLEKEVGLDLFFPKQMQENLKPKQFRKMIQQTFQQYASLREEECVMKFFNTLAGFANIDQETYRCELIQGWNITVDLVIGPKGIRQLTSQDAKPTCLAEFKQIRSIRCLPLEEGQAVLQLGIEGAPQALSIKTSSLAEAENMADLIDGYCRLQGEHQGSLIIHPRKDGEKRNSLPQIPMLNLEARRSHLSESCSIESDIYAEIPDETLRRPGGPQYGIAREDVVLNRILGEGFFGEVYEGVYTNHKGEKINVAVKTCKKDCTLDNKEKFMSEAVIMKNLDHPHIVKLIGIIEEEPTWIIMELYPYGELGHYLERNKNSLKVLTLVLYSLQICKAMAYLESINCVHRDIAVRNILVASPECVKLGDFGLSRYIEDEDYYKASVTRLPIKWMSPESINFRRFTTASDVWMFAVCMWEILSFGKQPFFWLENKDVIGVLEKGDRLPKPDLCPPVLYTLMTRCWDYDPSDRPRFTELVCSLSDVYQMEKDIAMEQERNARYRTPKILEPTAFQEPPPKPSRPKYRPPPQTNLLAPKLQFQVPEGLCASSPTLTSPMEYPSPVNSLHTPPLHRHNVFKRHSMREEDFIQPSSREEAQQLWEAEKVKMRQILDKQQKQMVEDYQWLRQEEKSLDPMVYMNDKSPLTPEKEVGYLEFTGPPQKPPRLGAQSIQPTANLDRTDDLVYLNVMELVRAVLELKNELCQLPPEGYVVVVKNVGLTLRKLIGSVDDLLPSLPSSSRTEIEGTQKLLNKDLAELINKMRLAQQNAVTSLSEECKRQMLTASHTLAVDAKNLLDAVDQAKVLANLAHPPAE
# [5] = target: Protein-tyrosine kinase 2-beta (Homo sapiens) (UniProt Q14289); settings: at 1 µM
# [6] = target: Proto-oncogene tyrosine-protein kinase receptor Ret (Homo sapiens) (UniProt P07949); settings: at 0.1 µM
# Chain of Proto-oncogene tyrosine-protein kinase receptor Ret (Homo sapiens) (P07949 whole entry): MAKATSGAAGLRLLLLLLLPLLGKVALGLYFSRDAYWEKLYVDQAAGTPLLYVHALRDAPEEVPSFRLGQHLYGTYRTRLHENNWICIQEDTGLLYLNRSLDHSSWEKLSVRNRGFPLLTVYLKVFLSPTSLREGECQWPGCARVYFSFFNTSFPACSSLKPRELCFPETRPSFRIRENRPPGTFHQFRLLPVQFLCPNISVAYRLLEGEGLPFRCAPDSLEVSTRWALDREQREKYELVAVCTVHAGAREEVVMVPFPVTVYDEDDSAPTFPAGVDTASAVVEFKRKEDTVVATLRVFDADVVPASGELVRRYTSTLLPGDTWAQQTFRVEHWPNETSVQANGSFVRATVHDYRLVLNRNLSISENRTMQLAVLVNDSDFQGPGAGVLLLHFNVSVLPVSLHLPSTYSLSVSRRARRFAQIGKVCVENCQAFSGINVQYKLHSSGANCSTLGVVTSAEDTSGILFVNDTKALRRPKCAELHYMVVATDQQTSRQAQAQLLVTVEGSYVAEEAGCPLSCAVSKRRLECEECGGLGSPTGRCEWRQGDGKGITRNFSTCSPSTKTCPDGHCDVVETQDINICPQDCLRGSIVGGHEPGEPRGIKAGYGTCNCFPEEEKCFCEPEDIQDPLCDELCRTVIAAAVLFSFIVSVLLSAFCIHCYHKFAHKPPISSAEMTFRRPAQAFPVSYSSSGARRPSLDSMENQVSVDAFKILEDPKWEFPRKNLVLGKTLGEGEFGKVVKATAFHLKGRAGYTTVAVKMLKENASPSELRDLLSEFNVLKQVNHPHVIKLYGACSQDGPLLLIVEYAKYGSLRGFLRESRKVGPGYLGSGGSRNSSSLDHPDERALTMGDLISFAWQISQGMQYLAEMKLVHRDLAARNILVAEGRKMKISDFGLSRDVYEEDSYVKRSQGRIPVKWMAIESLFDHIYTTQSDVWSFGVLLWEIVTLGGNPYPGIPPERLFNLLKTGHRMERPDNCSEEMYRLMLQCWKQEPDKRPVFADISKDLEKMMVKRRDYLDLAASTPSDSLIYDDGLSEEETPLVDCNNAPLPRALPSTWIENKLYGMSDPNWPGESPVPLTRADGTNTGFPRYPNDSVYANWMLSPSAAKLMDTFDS
# [7] = target: Proto-oncogene tyrosine-protein kinase receptor Ret (Homo sapiens) (UniProt P07949); settings: at 1 µM
# [8] = test system: Proto-oncogene tyrosine-protein kinase receptor Ret (Homo sapiens), P07949 [V804L]; settings: at 0.1 µM
# Chain of Proto-oncogene tyrosine-protein kinase receptor Ret (Homo sapiens), P07949 [V804L] (P07949 whole entry V804L): as the sequence (P07949 whole entry) above, with V804L counted along it
# [9] = test system: Proto-oncogene tyrosine-protein kinase receptor Ret (Homo sapiens), P07949 [V804L]; settings: at 1 µM
# [10] = test system: Proto-oncogene tyrosine-protein kinase receptor Ret (Homo sapiens), P07949 [Y791F]; settings: at 0.1 µM
# Chain of Proto-oncogene tyrosine-protein kinase receptor Ret (Homo sapiens), P07949 [Y791F] (P07949 whole entry Y791F): as the sequence (P07949 whole entry) above, with Y791F counted along it
# [11] = test system: Proto-oncogene tyrosine-protein kinase receptor Ret (Homo sapiens), P07949 [Y791F]; settings: at 1 µM
# [12] = target: Macrophage-stimulating protein receptor (Homo sapiens) (UniProt Q04912); settings: at 0.1 µM
# [13] = target: Macrophage-stimulating protein receptor (Homo sapiens) (UniProt Q04912); settings: at 1 µM
# [14] = target: Proto-oncogene tyrosine-protein kinase ROS (Homo sapiens) (UniProt P08922); settings: at 0.1 µM
# [15] = target: Proto-oncogene tyrosine-protein kinase ROS (Homo sapiens) (UniProt P08922); settings: at 1 µM
# [16] = target: Proto-oncogene tyrosine-protein kinase Src (Homo sapiens) (UniProt P12931); settings: at 0.1 µM
# Chain of Proto-oncogene tyrosine-protein kinase Src (Homo sapiens) (P12931 2-536 limits assumed): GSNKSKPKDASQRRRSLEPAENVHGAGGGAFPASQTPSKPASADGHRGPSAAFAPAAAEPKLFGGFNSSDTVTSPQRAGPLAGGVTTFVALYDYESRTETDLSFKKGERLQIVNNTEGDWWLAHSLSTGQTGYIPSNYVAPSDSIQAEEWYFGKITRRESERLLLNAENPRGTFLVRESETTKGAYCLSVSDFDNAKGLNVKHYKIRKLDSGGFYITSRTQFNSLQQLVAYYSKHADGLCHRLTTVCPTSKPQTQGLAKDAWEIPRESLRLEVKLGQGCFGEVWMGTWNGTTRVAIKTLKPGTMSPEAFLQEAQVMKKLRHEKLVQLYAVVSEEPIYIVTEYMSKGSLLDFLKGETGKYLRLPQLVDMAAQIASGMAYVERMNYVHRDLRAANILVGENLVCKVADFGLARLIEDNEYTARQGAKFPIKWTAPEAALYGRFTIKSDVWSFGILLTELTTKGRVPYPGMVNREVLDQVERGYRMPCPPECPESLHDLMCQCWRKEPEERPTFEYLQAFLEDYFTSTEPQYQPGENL
# [17] = target: Proto-oncogene tyrosine-protein kinase Src (Homo sapiens) (UniProt P12931); settings: at 1 µM
# [18] = target: Tyrosine-protein kinase Srms (Homo sapiens) (UniProt Q9H3Y6); settings: at 0.1 µM
# Chain of Tyrosine-protein kinase Srms (Homo sapiens) (Q9H3Y6 whole entry): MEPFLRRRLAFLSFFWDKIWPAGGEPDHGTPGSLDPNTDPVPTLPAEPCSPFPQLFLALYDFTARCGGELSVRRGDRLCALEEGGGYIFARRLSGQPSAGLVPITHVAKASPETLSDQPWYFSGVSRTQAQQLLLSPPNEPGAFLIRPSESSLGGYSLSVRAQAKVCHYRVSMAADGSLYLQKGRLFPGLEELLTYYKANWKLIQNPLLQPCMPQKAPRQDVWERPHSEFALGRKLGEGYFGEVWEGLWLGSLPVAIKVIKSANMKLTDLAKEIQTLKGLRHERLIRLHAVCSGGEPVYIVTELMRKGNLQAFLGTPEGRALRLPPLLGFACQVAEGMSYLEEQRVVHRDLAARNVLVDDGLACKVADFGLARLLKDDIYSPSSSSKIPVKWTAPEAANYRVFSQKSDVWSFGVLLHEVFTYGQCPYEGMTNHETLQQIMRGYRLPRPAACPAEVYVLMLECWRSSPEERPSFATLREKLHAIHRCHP
# [19] = target: Tyrosine-protein kinase Srms (Homo sapiens) (UniProt Q9H3Y6); settings: at 1 µM
# [20] = target: Tyrosine-protein kinase SYK (Homo sapiens) (UniProt P43405); settings: at 0.1 µM;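 further: reported percentages are mean inhibition values for SYK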
# Chain of Tyrosine-protein kinase FRK (Homo sapiens) (P42685 whole entry): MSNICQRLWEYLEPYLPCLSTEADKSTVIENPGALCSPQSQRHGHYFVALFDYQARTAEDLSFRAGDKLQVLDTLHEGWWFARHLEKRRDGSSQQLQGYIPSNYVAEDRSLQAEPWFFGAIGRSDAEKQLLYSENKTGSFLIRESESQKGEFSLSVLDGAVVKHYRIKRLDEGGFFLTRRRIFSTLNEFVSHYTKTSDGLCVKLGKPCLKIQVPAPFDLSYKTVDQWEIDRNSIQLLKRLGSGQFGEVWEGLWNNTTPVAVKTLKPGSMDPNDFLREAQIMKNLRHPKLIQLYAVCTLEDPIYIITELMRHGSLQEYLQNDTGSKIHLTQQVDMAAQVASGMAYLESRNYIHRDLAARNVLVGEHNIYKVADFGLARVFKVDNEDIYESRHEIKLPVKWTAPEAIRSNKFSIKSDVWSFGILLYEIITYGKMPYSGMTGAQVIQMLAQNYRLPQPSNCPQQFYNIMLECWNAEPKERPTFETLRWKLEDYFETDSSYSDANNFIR
# Chain of Platelet-derived growth factor receptor beta (Homo sapiens) (P09619 whole entry): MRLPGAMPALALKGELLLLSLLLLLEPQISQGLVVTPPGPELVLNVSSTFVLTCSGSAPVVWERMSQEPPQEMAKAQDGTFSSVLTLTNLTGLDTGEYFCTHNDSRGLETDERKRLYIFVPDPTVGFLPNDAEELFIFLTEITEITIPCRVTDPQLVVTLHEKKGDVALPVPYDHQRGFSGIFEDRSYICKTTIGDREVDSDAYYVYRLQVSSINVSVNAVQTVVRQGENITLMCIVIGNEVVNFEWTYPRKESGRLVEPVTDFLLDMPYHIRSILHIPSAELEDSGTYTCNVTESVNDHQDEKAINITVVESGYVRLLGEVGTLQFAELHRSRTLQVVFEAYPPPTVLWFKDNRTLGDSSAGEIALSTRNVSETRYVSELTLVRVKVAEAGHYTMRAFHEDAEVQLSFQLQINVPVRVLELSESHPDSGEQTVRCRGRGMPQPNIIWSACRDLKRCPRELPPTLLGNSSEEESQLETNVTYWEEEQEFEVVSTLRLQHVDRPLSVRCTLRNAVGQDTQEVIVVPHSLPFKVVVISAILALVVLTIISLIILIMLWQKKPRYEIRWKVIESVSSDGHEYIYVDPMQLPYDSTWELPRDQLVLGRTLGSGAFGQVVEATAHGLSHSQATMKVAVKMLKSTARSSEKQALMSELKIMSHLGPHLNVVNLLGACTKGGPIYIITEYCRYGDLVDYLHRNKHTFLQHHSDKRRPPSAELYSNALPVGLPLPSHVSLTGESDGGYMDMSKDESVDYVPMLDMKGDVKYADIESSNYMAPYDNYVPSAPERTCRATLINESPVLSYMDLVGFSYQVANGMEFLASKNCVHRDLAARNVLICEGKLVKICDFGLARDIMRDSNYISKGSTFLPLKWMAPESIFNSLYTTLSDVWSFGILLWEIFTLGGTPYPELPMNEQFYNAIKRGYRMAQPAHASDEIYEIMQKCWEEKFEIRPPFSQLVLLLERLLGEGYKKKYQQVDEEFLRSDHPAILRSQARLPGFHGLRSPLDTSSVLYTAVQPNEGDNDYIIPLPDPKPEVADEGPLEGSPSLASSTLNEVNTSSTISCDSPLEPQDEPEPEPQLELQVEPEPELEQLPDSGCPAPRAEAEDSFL
Compound,inhibition [1],inhibition [2],inhibition [3],inhibition [4],inhibition [5],inhibition [6],inhibition [7],inhibition [8],inhibition [9],inhibition [10],inhibition [11],inhibition [12],inhibition [13],inhibition [14],inhibition [15],inhibition [16],inhibition [17],inhibition [18],inhibition [19],inhibition [20]
COc1cc2ncn(-c3cc(OCc4ccccc4Cl)c(C(N)=O)s3)c2cc1OC,86.5%,2.63%,2.45%,-1.12%,6.28%,17.7%,60.8%,4.73%,26.9%,20.7%,60.2%,0.23%,13.3%,9.59%,29.2%,20.5%,20.9%,2.74%,7.95%,-2.2%
O=C(Nc1n[nH]c2nc(-c3ccco3)c(Br)cc12)C1CC1,6.81%,1.22%,4.35%,-1.24%,3.71%,6.36%,4.7%,4.14%,0.95%,4.67%,-2.51%,1.47%,4.05%,3.63%,3.03%,12.5%,14.2%,-2.24%,-0.3%,0.12%
CCn1c(-c2nonc2N)nc2cncc(C(=O)N3CCNCC3)c21,4.8%,3.81%,4.59%,4.67%,9.07%,4.73%,6.87%,3.5%,6.04%,5.85%,5.78%,3.02%,4.33%,7.86%,7.97%,14.1%,16.4%,-3.72%,-2.89%,-1.71%
COC(=O)Nc1nc2cc(Oc3cccc(NC(=O)Nc4cc(C(F)(F)F)ccc4F)c3)ccc2[nH]1,45.3%,-0.02%,1.37%,0.22%,-4.43%,17%,61.1%,4.35%,8.1%,9.63%,38.9%,6.28%,-2.46%,1.83%,2.46%,9.23%,5.13%,0.35%,-1.15%,0.17%
CC1=C(C(=O)Nc2ccc3[nH]ncc3c2)C(c2ccc3ccccc3c2)CC(=O)N1 (stereo not given),13.7%,2.73%,17.3%,3.97%,7.64%,20.4%,65.8%,12.4%,53.2%,20.1%,60.5%,34%,67.5%,7.1%,14.5%,13%,64.9%,1.12%,1.41%,2.43%
CS(=O)(=O)CCN(CC#N)Cc1ccc(-c2ccc3ncnc(Nc4ccc(OCc5cccc(F)c5)c(Cl)c4)c3c2)o1,6.45%,1.47%,2.48%,3.85%,9.33%,0.24%,2.76%,1.02%,3.35%,2.36%,3.1%,0.07%,0.14%,6.53%,4.3%,3.38%,4.01%,1.13%,-1.83%,1.85%
CC1=C(C(=O)Nc2ccc3[nH]ncc3c2)C(c2ccc(F)cc2)NC(=O)N1 (stereo not given),6.86%,1.9%,1.47%,10.1%,8.37%,6.58%,35%,6.27%,35.5%,8.37%,42.4%,4.69%,21.4%,7.19%,29.2%,-8.18%,4.28%,0.2%,2.69%,0.2%
c1cnn2ncc(-c3ccnc(Nc4ccc5c(c4)OCCO5)n3)c2c1,67.3%,1.69%,3.19%,32.6%,84.6%,5.62%,21.9%,5.79%,22%,4.73%,26.2%,4.39%,16.8%,79.9%,82.7%,-0.83%,32.3%,-0.57%,1.78%,-8.51%
NCc1ccc(-c2nc(-c3ccc(Cl)c(O)c3)c(-c3ccncc3)[nH]2)cc1,31%,5.22%,35.3%,3.97%,-0.14%,47.6%,76.6%,1.17%,7.47%,39.5%,76.3%,-0.28%,2.55%,2.98%,8.44%,19.8%,63.3%,3.6%,21.7%,-2.73%
CCn1c(-c2nonc2N)nc2ccncc21,5.63%,0.98%,0.17%,3.23%,7.52%,2.99%,5.58%,4.69%,-1.85%,1.52%,1.54%,0.89%,0.11%,2.31%,2.5%,8.34%,4.59%,-0.44%,-0.79%,0.22%
CCc1cccc(NC(=O)Nc2ccc(Oc3ccc4nc(NC(=O)OC)[nH]c4c3)cc2)c1,56.3%,-0.04%,2.98%,0.73%,8.1%,72.8%,79.9%,35.6%,63.1%,53.5%,74.6%,5.94%,5.62%,-0.48%,0.49%,0.79%,5.84%,0.61%,1.28%,2.75%
N#Cc1c(NC(=O)c2cccc3ccccc23)sc2c1CCCC2,9.27%,2.64%,1.48%,2.95%,5.82%,5.35%,5.82%,3.1%,3.6%,5.18%,2.2%,1.52%,3.88%,3.2%,5.26%,12.3%,7.06%,-0.23%,-0.56%,-4.41%
CCCN1CCC=C(c2ccc(Nc3nc(Nc4ccccc4C(N)=O)c4cc[nH]c4n3)c(C)c2)C1,37.2%,1.94%,4.17%,78%,94.9%,5.97%,24.3%,18.6%,58.3%,9.36%,25.8%,7.2%,11.6%,24.3%,61.2%,8.87%,17.4%,-3.15%,0.8%,-0.42%
